Results reported in PubChem BioAssay AID2069 (Sanford-Burnham Center for Chemical Genomics, 2009).
Out of some 1,200 compounds screened, about 210 (18%) were called active. A selection follows. A number with no mark means an inactive call. Rule as the data show it: active = inhibition above about 30%; inactive = the rest.

Test: fluorescence readout artefact check – biochemical, HTRF, uHTS, artefact control for SUMOylation inhibitor project, confirmation (AID 2069)
Conditions: HTRF interference counterscreen, at 35 µM, hits give high values

| SMILES | inhibition |
| --- | --- |
| Cc1ccc(-c2[nH]c(-c3ccc(C(=O)O)cc3)nc2-c2ccccc2)cc1 | 43.1% (active) |
| NC(=O)CC(NC(=O)Cc1cccc2ccccc12)c1ccc(NC2CCCCCC2)c([N+](=O)[O-])c1 (centres undefined) | 6.15% |
| COc1ccc(C(N)c2nccc3cc(OC)c(OC)cc23)cc1OC (centres undefined) | -2.9% |
| O=C(Nc1ccc2nc(-c3ccco3)c(-c3ccco3)nc2c1)N1CCN(c2ccccn2)CC1 | 12.2% |
| Nc1ccc(N2CCN(CCCCN3C(=O)C4CCCN4C3=O)CC2)cc1 (centres undefined) | -7% |
| CCCN(CC1CC1)c1nc(N)c2c(N)nc(OC)cc2c1C#N | 10.2% |
| Cc1ccc(NC(=O)CN2C(=O)S/C(=C\c3ccc(-c4cccc(C(=O)O)c4C)o3)C2=O)cc1C | 26.3% |
| COc1ccc(-c2ccnc3nc(/N=C/N(C)C)nn23)cc1 | 44.7% (active) |
| CCCCCCCC(=O)Nc1ccc(C(=O)N/N=C/c2cccc([N+](=O)[O-])c2)cc1 | -8.25% |
| COc1ccc(N=C2NC(=O)/C(=C\c3ccco3)S2)cc1 | 4.75% |
| Cc1cc(C)n(Cc2ccc(C(=O)N/N=C/c3ccc(-c4ccc([N+](=O)[O-])cc4)o3)o2)n1 | 6.7% |
| COc1ccc(NC(=O)CN2C(=O)S/C(=C/c3cccn3-c3ccc(C(=O)O)cc3)C2=O)cc1 | 8% |
| CCCCCn1c(N)c(C#N)c2nc3ccccc3nc21 | 16.7% |
| C=CCNC(=O)c1c(N)n(-c2cccc(S(N)(=O)=O)c2)c2nc3ccccc3nc12 | 33% (active) |
| Cc1c(Br)c(O)c(Br)c2sc(=O)oc12 | -25.6% |
| CCOC(=O)C1CCN(C2=C(NS(=O)(=O)c3ccc(Br)cc3)C(=O)c3ccccc3C2=O)CC1 | -7.95% |
| NC1=NC(=O)/C(=C\c2ccco2)S1 | 16.6% |
| CN(C)c1cccc2c(S(=O)(=O)N3CCCC3)cccc12 | 36.4% (active) |
| Cc1ccc(-n2c(-c3cc(-c4ccco4)[nH]n3)n[nH]c2=S)c(Br)c1 | 16.4% |
| Cc1c(CC(=O)O)c(=O)oc2c(C)c(OCc3ccccc3Br)ccc12 | -1.95% |
| O=c1c(=Nc2ccccc2O)c(=O)c2ccccc12 | -6.7% |
| O=Cc1cn(-c2ccccc2)nc1-c1cc2cc(O)ccc2oc1=O | 11.8% |
| COc1ccc(OC)c(/C=N/NC(=O)CCc2ccc(O)c(O)c2)c1 | 17.9% |
| COc1ccc(-n2c(CNc3ccc(C)cc3)nnc2SCC(=O)Nc2nc(-c3ccccc3)cs2)cc1 | -1.4% |
